Consider 48 compounds from PubChem BioAssay AID2685 (National Center for Advancing Translational Sciences (NCATS), 2010).

Where “and” joins values, the source holds several entries; their conditions need not be identical. Identical values can stand only once. The campaign covered roughly 320,000 compounds. About 2,100 (0.66%) were called active. Not shown: some 53% with an inconclusive outcome. Calls follow the shape of the dose curve; as a rule, active = well fitted inhibition curve with a large enough effect in the signal ratio, with a control signal flat (not every such curve was filed as active); inconclusive = small, poorly fitted or top-dose-only effect, or effect the other way, or a change in a side signal; inactive = flat fitted curve, though single readings scatter; the % refers to the signal ratio. The full list was thinned out, with actives kept by preference.
Potency is read from the fitted curve at half-maximal effect.

The nature of this assay: qHTS Assay for Lipid Storage Modulators in Drosophila S3 Cells.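 As to cell number change: cells counted by Cell Tracker Red CMTPX staining in the red channel.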 As to lipid storage change, negative = inhibition: % is scaled to controls: 0 for no effect and ±100 for the full control effect. The conditions noted are these: BODIPY lipid droplet fluorescence, 18-24 h, cells fed with added oleic acid; cell number change: measured here: cell count max response; series mostly up to 46.1 µM; lipid storage change, negative = inhibition: at the top concentration. The procedure, abridged:
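Laser-scanning cytometry quantifies lipid droplet accumulation (500–530 nm total intensity; droplet/cell object ratio) in oleic acid-fed (400 uM added) Drosophila S3 cells treated with a concentration series. 20 uM Triacsin C defined 100% inhibition.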
Regarding `O=C(COc1ccccc1Br)N1CCNC1=O`, the “lipid storage change, negative = inhibition” value is 10.5% (inactive) and the cell number change came out at -13%.

`COc1ccc(C(=O)N2CCN(Cc3cc(OC)ccc3OC)CC2)cc1`: the “lipid storage change, negative = inhibition” value was -14.3% (inactive) and the cell number change amounted to -3.67%.

Consider `O=C(N/N=C\c1cn(-c2ccccc2)nc1-c1ccccc1)c1ccc(Br)o1`, for which the Potency is 23.1 µM (active) and the cell number change came out at 6.81%.

For `COCCn1c(-c2ccccc2)nc(=S)c2c1CC(C)(C)OC2`, the call was inactive.

As to `Cc1cc(C)c(OCC(=O)OCC(=O)NC2CCCCCCC2)c(C)c1`, the Potency was 1.84 µM (active) and the cell number change is 19.3%.

`Cc1cccc(N(C)S(=O)(=O)c2ccc3[nH]c(=O)c(=O)[nH]c3c2)c1`: the “lipid storage change, negative = inhibition” value is -8.22% (inactive) and the cell number change was -11.4%.

Turning to `COc1cc2[nH]c(=O)n(Cc3ccc(C(=O)N4CCC(N5CCCCC5)CC4)cc3)c(=O)c2cc1OC`, the Potency was 0.411 µM (active) and the cell number change was -3.59%.

Take `Cc1cc(S(=O)(=O)NCC(C)C)ccc1OCC(=O)NCc1ccco1`: the “lipid storage change, negative = inhibition” value was 5.71% (inactive) and the cell number change is 21.6%.

Regarding `Cc1ccc2nc(SCC(=O)Nc3ccc(Br)cc3)nc(=O)n2c1`, the “lipid storage change, negative = inhibition” value was -21.1% (inactive) and the cell number change is -15.9%.

Regarding `O=c1[nH]c2ccc(S(=O)(=O)N3CCCCC3)cc2o1`, the “lipid storage change, negative = inhibition” value was 3.63% (inactive) and the cell number change is 2.33%.

For `CCSc1nc(=S)n(CC)c(C)c1C(C)=O`, the “lipid storage change, negative = inhibition” value is -7.91% (inactive) and the cell number change came to 11%.

For `CCc1ccc(C(=O)COC(=O)CNC(=O)CNC(=O)Cc2ccccc2)cc1`, the “lipid storage change, negative = inhibition” value was -8.25% (inactive) and the cell number change was -4.14%.

Take `O=C1CCCc2ccccc2N1`: the “lipid storage change, negative = inhibition” value was 5.18% (inactive) and the cell number change was 15.4%.

As for `CN(C)CCCNCCCNC(=O)c1ccncc1`, the “lipid storage change, negative = inhibition” value is -3.34% (inactive) and the cell number change amounted to 10.5%.

For the compound `O=C(NC(Cc1ccccc1)C(=O)O)c1ccccc1` (stereo unspecified), the “lipid storage change, negative = inhibition” value was -0.615% (inactive) and the cell number change was -3.84%.

`Cc1cc(S(=O)(=O)NCc2ccccc2)ccc1OCC(=O)NCc1ccccn1`: the Potency was 5.17 µM (active) and the cell number change was 6.72%.

Take `CCOC(=O)/C(C#N)=C(/C)c1ccc(OC)cc1`: the outcome was inactive.

Take `O=C1/C(=C/c2cccnc2)CCc2c1[nH]c1ccccc21`: the “lipid storage change, negative = inhibition” value is 19% (inactive) and the cell number change came out at -5.69%.

As for `COc1cccc(NC(=S)N2CCN(C(c3ccccc3)c3ccccc3)CC2)c1`, the “lipid storage change, negative = inhibition” value is 17% (inactive).

Take `CC(C)OC(=O)CSc1nc2c(cc1C#N)CCCCC2`: the compound was classed as inactive.

Consider `CCN(CC(=O)NCc1ccc(F)cc1)C(=O)c1cccnc1SC`, for which the “lipid storage change, negative = inhibition” value is 22.9% (inactive) and the cell number change is 23.4%.

As for `Cn1nc(-c2ccccc2)cc1NC(=O)Nc1ccccc1F`, the “lipid storage change, negative = inhibition” value was -20.6% (inactive) and the cell number change was -4%.

`COc1ccc(CCNC(=O)C2CCN(S(=O)(=O)c3cnc[nH]3)CC2)cc1OC`: the outcome was inactive and the cell number change was 4.12%.

Turning to `O=C(CCN1C(=O)/C(=C\c2ccccc2)SC1=S)N1CCCCC1`, the “lipid storage change, negative = inhibition” value is -17.1% (inactive) and the cell number change is 9.57%.

Consider `CCN(CC)S(=O)(=O)c1ccc(N2CCOCC2)c(NS(=O)(=O)c2ccc(OC)cc2)c1`, for which the Potency is 20.6 µM (active) and the cell number change is -20.4%.

With `CCOc1ccc(S(=O)(=O)N2CCC(C(=O)N3CCc4ccccc4C3)CC2)cc1`, the Potency is 7.31 µM (active) and the cell number change is -23.3%.

Regarding `COc1cc2ccccc2cc1C(=O)NC(=S)Nc1ccc(C(=O)O)cc1`, the Potency is 18.4 µM (active) and the cell number change was -28.9%.

With `COC(=O)C1CCN(C(=O)c2ccc(Cl)c(S(=O)(=O)NCc3cccnc3)c2)CC1`, the compound was classed as inactive and the cell number change is 20.6%.

Turning to `CC1=Nc2ccccc2N=C(NC(=O)CSC(=S)N2CCCCC2)C1c1ccccc1` (stereo unspecified), the “lipid storage change, negative = inhibition” value is 4.9% (inactive) and the cell number change was 11.1%.

On to `O=C(CC1C(=O)NCCN1Cc1c(F)cccc1Cl)NCCCn1ccnc1` (stereo unspecified), for which the compound was called inactive and the cell number change worked out at 8.35%.

Take `O=C(N/N=C/c1ccc(-c2cccc(C(F)(F)F)c2)o1)c1cccc(F)c1`: the compound was called inactive.

With `Cn1c(=O)[nH]c(=O)c2c1nc(Br)n2C/C=N/NC(N)=S`, the “lipid storage change, negative = inhibition” value was -24.6% (inactive) and the cell number change is -9.55%.

In the case of `CCC(C)(C)NC(=O)C1CC(=O)N(CCc2ccc(F)cc2)C1` (stereo unspecified), the Potency was 23.1 µM (active) and the cell number change was -4.05%.

On to `COc1ccc(C)cc1NS(=O)(=O)c1ccc2c(c1)N(C)CCO2`, for which the Potency is 20.6 µM (active) and the cell number change was determined as 6.6%.

Turning to `CCCNC(=O)CSCc1nc(-c2ccc(SC)cc2)oc1C`, the “lipid storage change, negative = inhibition” value is 6.01% (inactive) and the cell number change was 10.2%.

As for `COc1ccc(CSc2nnc(C)s2)cc1F`, the “lipid storage change, negative = inhibition” value was 3.56% (inactive) and the cell number change is 9.99%.

For `O=C(c1cccnc1)N1CCN(S(=O)(=O)c2ccc(Cl)cc2)CC1`, the “lipid storage change, negative = inhibition” value is -0.561% (inactive) and the cell number change is -4.89%.

As for `O=S(=O)(N/N=C\C=C\c1ccccc1)c1ccc(Cl)cc1`, the Potency is 11.6 µM (active) and the cell number change was -34.4%.

Consider `CC(=C\C(=O)O)/C(=C/c1ccc(C)o1)C(=O)O`, for which the “lipid storage change, negative = inhibition” value is -2.85% (inactive) and the cell number change stood at -12.8%.

Turning to `CN(C)C(CNC(=O)c1ccc(S(=O)(=O)Nc2ccccc2)cc1)c1ccco1` (stereo unspecified), the “lipid storage change, negative = inhibition” value is 13% (inactive) and the cell number change was found to be 14.1%.

With `COc1ccc(NC(=S)NNC(=O)CNc2ccc(Cl)cc2)cc1`, the “lipid storage change, negative = inhibition” value was 18% (inactive).

In the case of `COc1ccc(Br)cc1CSC(=N)N`, the “lipid storage change, negative = inhibition” value was 1.61% (inactive) and the cell number change is 1.43%.

With `CCC(C)Nc1nc2c(C)cccn2c(=O)c1C=Nc1ccc(OC)cc1` (stereo unspecified), the “lipid storage change, negative = inhibition” value is 22.7% (inactive).

With `COc1ccc(CCNC(=O)C(=O)N2CCCCC2)cc1OC`, the “lipid storage change, negative = inhibition” value was -1.78% (inactive) and the cell number change is 6.42%.

Regarding `Cc1ccccc1CN1CCNC1=O`, the compound was classed as inactive.

Turning to `COCc1cc(C)nc(SCC[N+](C)(C)CC(=O)c2ccc(Br)cc2)c1C#N`, the “lipid storage change, negative = inhibition” value was 0.0033% (inactive).

As to `CC(C(=O)O)c1cccc(C(=O)c2ccccc2)c1` (stereo unspecified), the Potency was 23% and -14%.

For `CC1=CC(C)C2C(=O)N(c3ccccc3)NC(=O)C2C1` (stereo unspecified), the “lipid storage change, negative = inhibition” value was 8.05% (inactive) and the cell number change was 6.7%.
